The values below come from PubChem BioAssay.

As a reminder, the inhibition is the drop in the measured response relative to a control, in per cent.

Activity calls are given as the source filed them.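 The calls were made as follows, unless noted: active = inhibition of the reporter signal at or above 50%; inactive = inhibition below 50%.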

Assay [1] can be described thus: inhibitors of TNFa-induced NFkB p65 translocation, primary screen, imaging, HUVEC, MLSMR starter and 10KST1 sets (AID 438;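 active = inhibition above 20% together with a positive visual image hit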;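 also: compound added about 3h40 before a 20 min TNFalpha stimulation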;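 as to inhibition: signal is the nuclear over cytoplasmic p65 intensity ratio per well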). The note with it: HUVEC TNFa-induced p65 nuclear translocation; cell count: measured here: nuclei count (cytotoxicity indicator), at 2.08 µM; inhibition: at 2 µM, stronger effect = higher value, 0% TNFa-plus-vehicle, 100% no-TNFa wells.
Assay [2] can be described thus: inhibitors of mutant huntingtin aggregation, primary screen, imaging, exon1htt(103Q)mCFP cells, high-content imaging (AID 483;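 active = visual image review flags a hit and inhibition of aggregation exceeds 20%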;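 also: compound exposure lasted 3 days before fixation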;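 as to nuclei count: percent of the per-plate median nuclei count of sample wells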). The note with it: exon1htt(103Q)mCFP cell line, aggregate imaging, at 2 µM; inhibition of aggregation: stronger effect = higher value; nuclei count: measured here: cell count, toxicity.
The nature of assay [3]: inhibitors of E-selectin induction by TNFa, primary screen, imaging, HUVEC, immunofluorescence, MLSMR starter and 10KST1 sets (AID 487;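 active = visually confirmed hit in the image check and inhibition above 20%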;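 as to inhibition: signal is fraction of cell area covered by stained E-selectin grains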;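 as to nuclei count: 100% = median nuclei count of all wells on the same plate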). The note with it: HUVEC TNFalpha-induced E-selectin immunofluorescence imaging, at 2 µM; inhibition: stronger effect = higher value; nuclei count: measured here: cell number, toxicity.
Assay [4] can be described thus: DUSP6 inhibitors restoring Erk phosphorylation by chemical complementation, primary imaging in DUSP6-transfected HeLa (AID 609;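 active = compounds giving at least 50% inhibition in the cell-based MKP-3 phosphatase rescue imaging test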;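 as to inhibition: phospho-Erk level distribution per well compared with pooled transfected vehicle control wells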). The note with it: HeLa MKP-3 transfected, phospho-Erk imaging KS statistic, at 10 µM, cells stimulated with TPA for 15 min.
Assay [5] deals with Dual specificity protein phosphatase 6 (Homo sapiens) (UniProt Q16828). The description is as above. The note with it: HeLa MKP-3 transfected, phospho-Erk imaging KS statistic; at 10 µM; stronger effect = higher value; cells stimulated with TPA for 15 min.
For assay [6], the target named is Voltage-gated potassium channel subunit beta-2 (Rattus norvegicus) (UniProt P62483). The assay is described as follows: KvBeta enzyme negative modulators, primary screen, biochemical, NADPH fluorescence (AID 622;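 active = fluorescence slope higher than the sample average by over 3 SD, cut at about -0.22 in these data, passing the limit was not always enough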;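 also: slope of raw intensity against log time taken from 70 to 1610 s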). The note with it: recombinant KvBeta, 4-cyanobenzaldehyde reduction, at 10 µM, stronger effect = higher value.
The target is the same in assay [7]. The assay is described as follows: KvBeta positive modulators, primary screen, biochemical, NADPH fluorescence (AID 623;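 active = NADPH fluorescence slope more negative than the mean of all samples by about 3 SD, 99.7% confidence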;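 also: fluorescence intensity change per second fitted from 20 to 320 s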). The note with it: Recombinant KvBeta, NADPH fluorescence decrease slope, 10 min; at 10 µM; stronger effect = lower value.
The target in assay [8] is Alpha-2C adrenergic receptor (Homo sapiens) (UniProt P18825). The assay is described as follows: modulators of alpha2C/GIRK thallium flux, primary screen, cell-based, HEK293 alpha2C/GIRK1/2 (AID 624;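 active = fluorescence slope after compound addition differing from the mean of all screened samples at 99.7% confidence, in either direction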;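 also: slope of fluorescence ratio to pre-addition baseline per second over 15 to 24 s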). The note with it: thallium flux BTC fluorescence, at 10 µM, actives lie on both sides.
Assay [9] can be described thus: inhibitors of larval lipid processing in zebrafish, primary screen, whole organism, PED6 fluorescence, gall bladder and intestine (AID 686;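 active = a full or partial loss of lipid-probe fluorescence in the fish gall bladder, intestine or both, judged by eye; inactive = no fluorescence loss, or compound toxic to the fish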;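 also: larvae 5 to 7 days old with five fish per well; signal comes from phospholipase A2 cleavage of quenched PED6 carried via bile; overnight exposure to compound and PED6 before scoring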). The note with it: Zebrafish larvae PED6 lipid processing, fluorescence scoring; screened at 20 µM (by protocol).
Assay [10] is described as follows: inhibitors of Chlamydomonas gravitaxis, primary screen, whole organism, Chlamydomonas reinhardtii, WT vs cilia-less mutant, absorbance, 96-well (AID 463189;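 active = inhibition at or above 50% relative to wild type and mutant plate controls; inactive = inhibition below 50%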;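 also: 0% = wild type cc124 cells in DMSO and 100% = ciliumless bld1 mutant cells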). The note with it: OD600 absorbance, 2 days, at 10 µM, stronger effect = higher value.
Assay [11] in a line: inhibitors of Sendai virus-induced IRF3 signaling, primary screen, TLR/RLR signaling modifier project, cell-based, Sendai virus stimulus, luciferase, 10K MLSCN set (AID 602276;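 active = inhibition at or above 50% at 10 µM; inactive = inhibition below 50%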;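 also: firefly luciferase from ISG56 promoter only with Renilla not read in this screen; 0% = Sendai virus plus DMSO and 100% = medium plus DMSO without virus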). The note with it: HEK293 RL24 IRF3 luciferase reporter, at 10 µM, stronger effect = higher value. In general terms: A reporter such as luciferase makes a cellular process visible.
Assay [12] in a line: inhibitors of poly I:C-induced TLR3 signaling, primary screen, cell-based, poly I:C stimulus, luciferase, 10K MLSCN set (AID 602277). The note with it: HEK293-TLR3 RL24 IRF3 luciferase reporter, at 10 µM, stronger effect = higher value.
Where [13] appears, read: measured here: cell density z-score.
Where [14] appears, read: measured here: nuclear c-Myc green intensity z-score.
[15] abbreviates: measured here: nuclear pErk red intensity z-score, stronger effect = higher value.

Dual specificity protein phosphatase 6 (Homo sapiens), sequence (Q16828 whole entry, looked up): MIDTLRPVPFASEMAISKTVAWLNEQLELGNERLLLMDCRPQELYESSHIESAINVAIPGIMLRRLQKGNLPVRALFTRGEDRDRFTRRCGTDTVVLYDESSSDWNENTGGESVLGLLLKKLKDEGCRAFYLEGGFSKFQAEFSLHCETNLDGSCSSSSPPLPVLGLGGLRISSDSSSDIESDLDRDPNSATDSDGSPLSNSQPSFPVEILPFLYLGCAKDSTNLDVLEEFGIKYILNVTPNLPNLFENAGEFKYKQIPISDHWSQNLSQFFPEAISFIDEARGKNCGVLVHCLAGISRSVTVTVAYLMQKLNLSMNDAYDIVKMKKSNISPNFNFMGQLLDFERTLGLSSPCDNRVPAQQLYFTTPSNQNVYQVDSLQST
Voltage-gated potassium channel subunit beta-2 (Rattus norvegicus), sequence (P62483 whole entry, looked up): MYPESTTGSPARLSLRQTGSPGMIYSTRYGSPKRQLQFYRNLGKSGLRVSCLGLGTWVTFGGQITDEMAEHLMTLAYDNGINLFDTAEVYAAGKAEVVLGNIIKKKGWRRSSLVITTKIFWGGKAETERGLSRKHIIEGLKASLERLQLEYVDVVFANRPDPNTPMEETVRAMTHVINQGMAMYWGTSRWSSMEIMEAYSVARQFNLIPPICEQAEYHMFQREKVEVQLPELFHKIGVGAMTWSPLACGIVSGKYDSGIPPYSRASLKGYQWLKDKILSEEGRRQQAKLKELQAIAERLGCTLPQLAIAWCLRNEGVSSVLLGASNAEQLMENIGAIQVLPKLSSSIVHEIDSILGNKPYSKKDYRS
Alpha-2C adrenergic receptor (Homo sapiens), sequence (P18825 whole entry, looked up): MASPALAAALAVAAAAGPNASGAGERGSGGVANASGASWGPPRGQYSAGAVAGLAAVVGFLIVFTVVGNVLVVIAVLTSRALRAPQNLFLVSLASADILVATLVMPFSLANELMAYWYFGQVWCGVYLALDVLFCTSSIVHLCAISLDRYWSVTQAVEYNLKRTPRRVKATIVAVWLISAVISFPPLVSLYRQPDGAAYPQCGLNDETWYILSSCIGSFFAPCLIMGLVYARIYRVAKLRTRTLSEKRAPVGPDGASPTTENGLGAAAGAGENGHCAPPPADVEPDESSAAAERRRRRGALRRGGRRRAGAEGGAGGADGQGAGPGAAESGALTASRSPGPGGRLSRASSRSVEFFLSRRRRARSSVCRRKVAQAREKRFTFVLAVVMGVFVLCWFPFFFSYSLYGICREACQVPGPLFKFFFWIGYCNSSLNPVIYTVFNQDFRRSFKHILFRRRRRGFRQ

Consider `N#Cc1nc(-c2cccs2)oc1NCCc1ccccc1`, for which the cell count in assay [1] is 421. The inhibition is -5.5% (inactive) in assay [1]; -33.7% (inactive) in assay [3]; -6.48% (inactive) in assay [5]; 11.6% (inactive) in [10]; -37.1% (inactive) in [11]; -77.6% (inactive) in [12]. Besides, in assay [2], the inhibition of aggregation was 2.8% (inactive). Further, the values for the nuclei count in [2] and in [3] were 101% and 109%, respectively. In addition, the z-score in [4] (setting [13]) is -0.62; in assay [4] (setting [14]) it was -0.621; in assay [4] (setting [15]), -1.02. In addition, the fluorescence slope in assay [6] is -0.332 (inactive). Besides, the NADPH fluorescence slope in assay [7] was 1.7e-05 (inactive). Also, in assay [8], the slope is 0.00708 (inactive). Moreover, the molecule was classed as inactive in assay [9].

As for `Cc1cc(C)nc(NC2=NCC(=O)N2c2ccc(Cl)cc2)n1`, in assay [1], the cell count amounted to 641. Moreover, the inhibition is -3.3% (inactive) in assay [1]; -78.7% (inactive) in assay [3]; 13.9% (inactive) in assay [5]; -3.81% (inactive) in assay [10]; 15.2% (inactive) in [11]; 17.2% (inactive) in assay [12]. Further, the inhibition of aggregation in assay [2] is -9.6% (inactive). Also, the values for the nuclei count in [2] and in [3] were 111% and 107%, respectively. The results for the z-score in assay [4] (setting [13]), in [4] (setting [14]) and in [4] (setting [15]) were 0.855, 0.968 and -1.07, respectively. For the same molecule, the fluorescence slope in assay [6] was -0.492 (inactive). For the same molecule, the NADPH fluorescence slope in [7] is -1.6e-05 (inactive). In addition, the slope in assay [8] was 0.00625 (inactive). For the same molecule, the result in assay [9] was inactive.

For the molecule `CCC(C(=O)OCCN(CC)CC)c1ccccc1` (stereo not drawn), in assay [1], the cell count was found to be 572. Besides, the inhibition in assay [1] is -11.1% (inactive); in assay [3], -56.9% (inactive); in assay [5] it was 19.2% (inactive); in [10], 21.8% (inactive); in [11] it was 8.3% (inactive); in assay [12], 34.3% (inactive). Further, the inhibition of aggregation in assay [2] is -9.9% (inactive). The nuclei count stood at 104% in [2] and 130% in assay [3]. The z-score is 1.14 in assay [4] (setting [13]), 1.04 in assay [4] (setting [14]) and 0.111 in assay [4] (setting [15]). In addition, in assay [6], the fluorescence slope is -0.459 (inactive). In addition, the NADPH fluorescence slope in assay [7] was -3.7e-05 (inactive). For the same molecule, in [8], the slope was 0.00422 (inactive). For the same molecule, in assay [9], the outcome was inactive.

In the case of `Cc1nc(/N=C(\N)Nc2ccccc2)nc2ccccc12`, the cell count in assay [1] came to 304. Besides, the inhibition in [1] is 2.5% (inactive); in assay [3] it was -112% (inactive); in assay [5], -0.624% (inactive); in assay [10], 7.3% (inactive); in assay [11], -6.34% (inactive); in [12], -21.7% (inactive). Moreover, in assay [2], the inhibition of aggregation is -14% (inactive). Besides, the nuclei count in assay [2] is 103%; in assay [3], 110%. The z-score in [4] (setting [13]) was found to be 0.361; in [4] (setting [14]), 0.688; in assay [4] (setting [15]), 0.354. Moreover, the fluorescence slope in assay [6] was -0.38 (inactive). For the same molecule, the NADPH fluorescence slope in assay [7] is 2.3e-05 (inactive). Also, in assay [8], the slope is 0.0057 (inactive). Besides, the molecule was classed as inactive in [9].

For the molecule `C[C@@H]1C[C@H]2[C@@H]3C[C@H](F)C4=CC(=O)C=C[C@]4(C)[C@@]3(F)[C@@H](O)C[C@]2(C)[C@@]1(O)C(=O)CO`, the cell count in assay [1] is 647. Moreover, the inhibition is -3.8% (inactive) in assay [1]; -111% (inactive) in assay [3]; 9.37% (inactive) in [5]; -6.12% (inactive) in assay [10]; -11.6% (inactive) in assay [11]; 33.6% (inactive) in assay [12]. Also, the inhibition of aggregation in assay [2] was -18.8% (inactive). For the same molecule, the results for the nuclei count in assay [2] and in [3] were 42.3% and 128%, respectively. The results for the z-score in assay [4] (setting [13]), in assay [4] (setting [14]) and in [4] (setting [15]) were -1.38, 0.0959 and 0.878, respectively. Also, in assay [6], the fluorescence slope was -0.535 (inactive). Further, the NADPH fluorescence slope in assay [7] is -3.8e-05 (inactive). Further, the slope in [8] is 0.00526 (inactive). In [9], the molecule was called inactive.

In the case of `CCOC(=O)CSC1=C(C#N)C(=O)NC2(CCCCC2)S1`, the cell count in assay [1] came out at 580. Also, the inhibition in assay [1] was -10.9% (inactive); in [3] it was -43.8% (inactive); in assay [5], -7.86% (inactive); in assay [10], -1.64% (inactive); in assay [11], 8.53% (inactive); in assay [12] it was 100% (active). In addition, in assay [2], the inhibition of aggregation was -5.9% (inactive). Besides, the nuclei count in assay [2] came to 108%; in [3], 131%. Also, the z-score in assay [4] (setting [13]) is -1.03; in assay [4] (setting [14]), 0.989; in assay [4] (setting [15]) it was 0.0798. Further, the fluorescence slope in [6] was -0.497 (inactive). The NADPH fluorescence slope in [7] is -4.9e-05 (inactive). Also, the slope in assay [8] was 0.00597 (inactive). Besides, in [9], the molecule was classed as inactive.

`C[C@]12CC[C@@H]3c4ccc(O[C@@H]5O[C@H](C(=O)O)[C@@H](O)[C@H](O)[C@H]5O)cc4CC[C@H]3[C@@H]1C[C@@H](O)[C@@H]2O`: the cell count in [1] came out at 606. For the same molecule, the inhibition in [1] was -2.6% (inactive); in assay [3], -146% (inactive); in [5], 1.48% (inactive); in assay [10], -2.21% (inactive); in assay [11], 15% (inactive); in [12], 32.3% (inactive). For the same molecule, the inhibition of aggregation in [2] is -0.5% (inactive). Besides, the nuclei count in assay [2] was 90.1%; in assay [3] it was 127%. Also, the z-score in assay [4] (setting [13]) is 0.0825; in [4] (setting [14]), -0.52; in [4] (setting [15]), -0.309. In addition, the fluorescence slope in assay [6] was -0.487 (inactive). The NADPH fluorescence slope in assay [7] was -4.1e-05 (inactive). Further, the slope in assay [8] was 0.00431 (inactive). Moreover, the molecule was classed as inactive in assay [9].

As to `CC(=O)OCC(=O)[C@@]1(O)[C@H](C)C[C@H]2[C@@H]3CCC4=CC(=O)C=C[C@]4(C)[C@@]3(F)[C@@H](O)C[C@@]21C`, in assay [1], the cell count turned out to be 499. The inhibition in assay [1] is -5.8% (inactive); in assay [3], -54.1% (inactive); in assay [5], -4.44% (inactive); in assay [10], 26.6% (inactive); in assay [11] it was 14.1% (inactive); in assay [12], 31.9% (inactive). The inhibition of aggregation in assay [2] is 0.4% (inactive). Also, the figures for the nuclei count in assay [2] and in assay [3] were 45.5% and 112%, respectively. In addition, the values for the z-score in assay [4] (setting [13]), in assay [4] (setting [14]) and in [4] (setting [15]) were -0.698, 0.622 and -0.569, respectively. For the same molecule, in assay [6], the fluorescence slope was -0.495 (inactive). In addition, the NADPH fluorescence slope in assay [7] is -3.4e-05 (inactive). Besides, the slope in assay [8] was 0.00493 (inactive). In addition, the molecule was classed as inactive in assay [9].

With `C=CCSc1nnc2n(-c3ccccc3OC)c(=O)c3c4c(sc3n12)CCC4`, the cell count in [1] was determined as 578. Further, the inhibition in assay [1] is -5.9% (inactive); in assay [3] it was -27% (inactive); in assay [5] it was 7.73% (inactive); in [10], 43.3% (inactive); in assay [11], 1.81% (inactive); in assay [12], 0.316% (inactive). In addition, in assay [2], the inhibition of aggregation is 15.1% (inactive). The nuclei count worked out at 59.7% in [2] and 126% in assay [3]. Also, the z-score is 0.876 in assay [4] (setting [13]), -0.888 in [4] (setting [14]) and -0.633 in [4] (setting [15]). Also, the fluorescence slope in assay [6] is -0.339 (inactive). For the same molecule, the NADPH fluorescence slope in assay [7] was -1.1e-06 (inactive). The slope in [8] was 0.00538 (inactive). Also, the call in [9] was inactive.
